Screening results (PubChem)
This is a sample that favours compounds with a hit; in the whole collection about 1.2% have one here.
3CLpro inhibitor – SARS-CoV 3CLpro protease inhibition; P0C6X7; recombinant SARS-CoV 3CLpro, quenched FRET peptide cleavage; inhibition, % at 6 µM; 0.14% of 290,000 active; in the data active = inhibition above about 12%
PrPC TRFRET – reduces human prion protein on the cell surface; P04156; cell surface PrPC, TR-FRET read-out; inhibition, % at 13.8 µM; 0.43% of 370,000 active; AID 720596; in the data active = inhibition above about 24%
BJeLR viability – kills HRASV12-expressing BJeLR cells. inhibition, % (test concentration not listed). 0.17% of 300,000 active. BJeLR (HRASV12) viability, CellTiter-Glo ATP luminescence, 48 h; in the data active = inhibition above about 50%
PrP 5UTR inh – suppresses PrP 5' UTR mRNA reporter expression. cell-based PrP 5' UTR mRNA reporter, plate reader. inhibition, % (concentration not given with the values). 0.35% of 340,000 active; in the data active = inhibition above about 52%
SSB-PriA inh – blocks PriA binding to SSB C-terminal tail | inhibition, % at 33 µM | 0.6% of 430,000 active | AlphaScreen SSBct-PriA binding, biotinylated peptide; in the data active = inhibition mostly above about 37%, no sharp cut-off; inactive = mostly below about 20%
Hits are given with their value; n = inactive; x = no result given; + = active, no number.

SMILES | 3CLpro inhibitor | PrPC TRFRET | BJeLR viability | PrP 5UTR inh | SSB-PriA inh
Cn1cc(-c2cccc(C(F)(F)F)c2)cc(C#N)c1=O | n | n | n | n | 53
O=C(CSc1nc(-c2ccccc2)cs1)Nc1ccccc1[N+](=O)[O-] | n | n | n | n | 48
CCn1ccc(C(=O)Nc2nnc(-c3ccno3)o2)n1 | x | x | x | x | 28
O=C(NC(=S)N1CCN(c2ccc(Cl)cc2[N+](=O)[O-])CC1)c1cccs1 | n | x | n | n | 39
COc1ccc(CCC(=O)NC[C@@H](c2ccc(C)cc2)N2CCOCC2)cc1 | x | x | x | x | n
Cc1cc(C(=O)CCl)c(C)n1Cc1ccco1 | 25 | n | n | n | n
COc1cccc(C=NNc2ccc([N+](=O)[O-])cc2)c1O | x | x | x | x | n
C/C(=N/NC(=S)NCCc1ccccc1)c1ccco1 | x | x | x | x | 62.0
CCCC(=O)Nc1cccc2c1CCCC2 | n | n | n | n | n
N#Cc1ccccc1NC(=O)c1ccccc1OCC(=O)Nc1ccc2c(c1)oc1ccccc12 | n | n | n | n | n
O=C1CC(c2cccc([N+](=O)[O-])c2)c2c(ccc3ccccc23)N1 (stereo not given) | n | n | n | n | n
CC(=O)Nc1cccc(C(=O)/C=C/c2ccc(/C=C/C(=O)c3cccc(NC(C)=O)c3)cc2)c1 | n | n | 81 | x | x
NNC(=O)c1[nH]c2ccccc2c1-c1ccccc1 | n | n | n | n | 102
COC(=O)c1c(NC(=O)c2ccc(Cl)cc2)sc2c1CCN(C(C)C)C2 | x | x | x | x | n
O=[N+]([O-])c1cc(CN2CCCC2)ccc1Sc1ccc(Cl)cc1 | n | n | n | n | 43
CCOC(=O)c1c(N=CN(C)C)sc2c1CCC2 | x | x | x | x | n
CCCCc1ccc(NC(=S)Nc2ccc(Nc3ccc(OC)cc3)cc2)cc1 | n | n | n | n | 84
COc1ccc([C@H]2CCCCN(S(C)(=O)=O)C2)cc1 | x | x | x | x | n
O=C(O)c1cccn2ccnc12 | x | x | x | x | 48
Cc1ccc(N(CCCCN2C(=O)c3ccccc3C2=O)C(=O)c2cccs2)cc1 | n | n | n | n | 66
O=C(Nc1nc(-c2ccccn2)cs1)C1CC(=O)N(c2ccc3c(c2)OCCO3)C1 (stereo not given) | n | n | n | n | 78.0
Cn1cnc(S(=O)(=O)NCc2nn(C)c3c2CCCC3)c1 | x | x | x | x | n
CCCCCCCCCn1ccc(=N)cc1 | n | 24.6 | n | n | n
O=C(CSc1cccc2cccnc12)NN=Cc1cccnc1 | x | x | x | x | 83
O=C(Cc1csc(Nc2ccccc2)n1)N1CCN(Cc2ccc3c(c2)OCO3)CC1 | x | x | x | x | n
SMILES | 3CLpro inhibitor | PrPC TRFRET | BJeLR viability | PrP 5UTR inh | SSB-PriA inh
c1ccc(-c2csc(Nc3cccnc3)n2)nc1 | n | n | n | x | 71
c1ccc(-c2nnc(-c3ccncc3)nc2-c2ccccc2)cc1 | n | n | n | n | n
O=C1NC(c2ccccn2)Nc2sc3c(c21)CCC3 (stereo not given) | n | n | n | n | 81.0
Clc1ccc(CN2CCCCCC2)cc1 | n | n | n | n | n
O=C(NCC1CCN(Cc2cccs2)CC1)C(=O)Nc1cccc(F)c1 | x | x | x | x | n
CC(=O)Nc1cccc(C(=O)/C=C/c2ccc(F)cc2)c1 | n | n | n | n | n
Cc1cc([N+](=O)[O-])cc([N+](=O)[O-])c1NCC(C)C | n | n | n | n | 44
Cn1c(=O)n(CCN2CCOCC2)c(=O)c2c1nc1n2CCN1Cc1ccco1 | x | x | x | x | n
O=C(C1=COCCO1)N(CCN1CCOCC1)c1nc2c(F)cccc2s1 | x | x | x | x | n
CC1CCCN(S(=O)(=O)c2ccc(C(=O)Nc3nnc(Cc4cccs4)o3)cc2)C1 (stereo not given) | x | x | x | x | 37
CC1CC(=NNc2ccc(S(N)(=O)=O)cc2[N+](=O)[O-])CC(C)(C)C1 (stereo not given) | x | x | x | x | 52
CCOC(=O)c1ccc(Oc2c(C)oc3c4c(ccc3c2=O)OCN(C2CCS(=O)(=O)C2)C4)cc1 (stereo not given) | x | x | x | x | 38.0
CN1CCC/C1=C\c1c([N+](=O)[O-])cnn1C | x | x | x | x | n
O=C(NN=Cc1ccc(O)cc1)c1[nH]c2ccc(Br)cc2c1-c1ccccc1 | x | x | x | x | n
O=C(Nc1ccc(Nc2ccc(-n3cccn3)nn2)cc1)c1ccco1 | x | x | x | x | 89.0
CCCCc1ccc(NC(=O)CSc2nnc(-c3ccccn3)n2-n2cccc2)cc1 | x | x | x | x | n
CSC1CC2CCC(C1)N2C(=O)c1ccsc1 (stereo not given) | x | x | x | x | 94.0
Cc1cc(=O)[nH]c(N=N/C(=N/Nc2ccc(O)cc2)c2ccccc2)n1 | n | n | n | n | x
c1ccc(CNCCC(Cc2ccccc2)c2ccco2)cc1 (stereo not given) | n | n | n | n | n
